Laboratory results published in PubChem BioAssay (NCATS).
Results filed as inconclusive are left out. Active and inactive are the calls of the source. Unless noted, the call rests on the fitted dose curve; in most records, active means well fitted curve in the direction sought with a large enough effect; inconclusive means small, poorly fitted or top-dose-only effect, or another doubt; inactive means no such curve, though single readings can be large; an effect the other way counts as inactive or inconclusive.

Assays:
[1] = molecular target: Lysosomal acid glucosylceramidase (Homo sapiens) (UniProt P04062); test: Glucocerebrosidase-p2 (AID 348; in the data active means potency below about 10 µM; further: potency means the concentration at half of the fitted maximal effect); conditions: purified GBA, blue fluorogenic substrate, 40 min
Chain of Lysosomal acid glucosylceramidase (Homo sapiens) (P04062 whole entry, looked up): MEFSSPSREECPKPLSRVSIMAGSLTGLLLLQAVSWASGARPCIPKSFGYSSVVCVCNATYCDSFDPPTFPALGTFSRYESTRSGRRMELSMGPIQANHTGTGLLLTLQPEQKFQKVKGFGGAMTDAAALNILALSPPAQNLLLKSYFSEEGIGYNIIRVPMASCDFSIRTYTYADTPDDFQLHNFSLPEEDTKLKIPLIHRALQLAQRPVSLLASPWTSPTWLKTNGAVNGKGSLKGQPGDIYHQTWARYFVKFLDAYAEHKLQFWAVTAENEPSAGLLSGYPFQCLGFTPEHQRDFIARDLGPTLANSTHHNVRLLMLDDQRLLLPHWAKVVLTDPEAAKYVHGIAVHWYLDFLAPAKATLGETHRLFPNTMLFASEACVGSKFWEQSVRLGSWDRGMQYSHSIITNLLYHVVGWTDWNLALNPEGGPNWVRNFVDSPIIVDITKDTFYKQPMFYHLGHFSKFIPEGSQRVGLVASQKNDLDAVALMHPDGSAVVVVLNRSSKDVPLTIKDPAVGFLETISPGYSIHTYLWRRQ
Summary of the method: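 Normal human glucocerebrosidase (0.2 nM) with blue fluorogenic substrate (80 uM final) in citrate/phosphate pH 5.9 with 10mM sodium taurocholate, 0.01% tween-20; 40 min RT, NaOH/glycine stop; fluorescence Ex 365/Em 440; AC50 from a titration from 0.6 nM upwards.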

[2] = molecular target: Glucocorticoid receptor (Homo sapiens) (UniProt P04150); test: GR-GFP Redistribution (AID 450;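 active means compounds whose dose series gives a full or clear partial fitted curve of increased nuclear translocation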; further: potency means the concentration at half of the fitted maximal effect); conditions: U2OS GR-GFP nuclear translocation, laser cytometry, 2 h
Chain of Glucocorticoid receptor (Homo sapiens) (P04150 whole entry, looked up, the tested form may be a part): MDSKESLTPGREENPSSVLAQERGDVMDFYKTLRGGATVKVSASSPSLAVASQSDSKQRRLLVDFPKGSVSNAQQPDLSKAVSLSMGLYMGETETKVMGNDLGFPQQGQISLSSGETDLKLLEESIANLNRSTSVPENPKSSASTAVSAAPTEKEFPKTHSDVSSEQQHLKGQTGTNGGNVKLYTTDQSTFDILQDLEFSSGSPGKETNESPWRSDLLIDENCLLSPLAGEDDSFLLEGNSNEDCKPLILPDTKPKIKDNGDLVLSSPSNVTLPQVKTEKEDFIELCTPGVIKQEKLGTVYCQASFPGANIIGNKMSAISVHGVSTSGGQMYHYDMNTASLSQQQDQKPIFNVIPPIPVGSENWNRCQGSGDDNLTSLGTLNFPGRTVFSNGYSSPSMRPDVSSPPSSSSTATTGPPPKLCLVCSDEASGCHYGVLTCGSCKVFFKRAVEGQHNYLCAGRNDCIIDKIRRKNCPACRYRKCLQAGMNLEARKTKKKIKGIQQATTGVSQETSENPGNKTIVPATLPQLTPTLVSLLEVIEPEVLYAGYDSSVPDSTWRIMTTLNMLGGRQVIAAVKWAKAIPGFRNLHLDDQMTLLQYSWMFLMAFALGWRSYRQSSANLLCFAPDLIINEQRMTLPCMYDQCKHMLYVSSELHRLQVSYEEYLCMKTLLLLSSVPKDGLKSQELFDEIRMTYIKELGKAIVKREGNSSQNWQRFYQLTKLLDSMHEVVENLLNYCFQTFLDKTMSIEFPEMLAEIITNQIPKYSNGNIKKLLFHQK

[3] = molecular target: Glucocorticoid receptor (Homo sapiens) (UniProt P04150); test: GR-EFC Redistribution (AID 451; calls by dose curve; further: potency means the concentration at half of the fitted maximal effect); conditions: CHO-K1 GR-EFC translocation, beta-gal luminescence, 2 h
Summary of the method: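 CHO-K1 cells expressing nuclear EA and GR-ED fragments of b-gal; compounds titrated up to 46 uM final, 2 h at 37 C. GR nuclear translocation read as complemented b-gal luminescence after 1 h RT detection.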

[4] = molecular target: Mitogen-activated protein kinase 10 (Mus musculus) (UniProt Q61831); test: JNK3 AlphaScreen Assay (AID 530; active means well fitted curve in either direction with a large enough effect, not every such curve was filed as active;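 further: kinase came from lysate of stimulated human HepG2 cells; signal reports phosphorylation of biotinylated GST-cJun 1-79 at Ser73 with 10 µM ATP; on the % scale 0 is the no-effect control and ±100 the full control effect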)
Summary of the method: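 Activity was read by AlphaScreen after JNK3-containing HepG2 lysate (cytokine pre-activated) phosphorylated biotinylated GST-cJun with 10 uM ATP at room temperature. Phospho-Ser73 cJun antibody with Protein-A acceptor beads provided detection.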

[5] = molecular target: 3',5'-cyclic-AMP phosphodiesterase 4B (Homo sapiens) (UniProt Q07343); test: qHTS Assay for Inhibitors of PDE-IV (AID 607; active means well fitted activation curve with a large enough effect in the main read-out, with a control signal flat, not every such curve was filed as active; further: % of control where 0% means no effect)
Chain of 3',5'-cyclic-AMP phosphodiesterase 4B (Homo sapiens) (Q07343 whole entry, looked up): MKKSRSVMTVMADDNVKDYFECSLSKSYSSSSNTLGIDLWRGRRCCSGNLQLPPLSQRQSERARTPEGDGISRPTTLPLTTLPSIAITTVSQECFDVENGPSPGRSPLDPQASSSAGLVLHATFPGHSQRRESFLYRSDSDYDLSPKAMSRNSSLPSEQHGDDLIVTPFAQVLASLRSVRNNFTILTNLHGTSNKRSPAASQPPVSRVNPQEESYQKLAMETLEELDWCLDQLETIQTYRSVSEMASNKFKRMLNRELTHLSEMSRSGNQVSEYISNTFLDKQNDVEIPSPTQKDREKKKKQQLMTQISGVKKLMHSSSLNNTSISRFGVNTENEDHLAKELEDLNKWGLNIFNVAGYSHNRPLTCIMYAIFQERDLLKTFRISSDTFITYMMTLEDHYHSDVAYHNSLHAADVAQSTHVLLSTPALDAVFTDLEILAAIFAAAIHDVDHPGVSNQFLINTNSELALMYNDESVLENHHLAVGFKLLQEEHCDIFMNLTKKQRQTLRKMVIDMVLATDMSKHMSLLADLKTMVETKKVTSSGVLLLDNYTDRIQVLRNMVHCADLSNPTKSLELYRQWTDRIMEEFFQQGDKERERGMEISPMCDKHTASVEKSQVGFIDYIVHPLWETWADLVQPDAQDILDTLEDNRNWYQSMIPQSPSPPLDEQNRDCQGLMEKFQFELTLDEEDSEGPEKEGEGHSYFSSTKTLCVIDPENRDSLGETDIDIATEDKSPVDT
Summary of the method: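 HEK293 ACTOne cells with CNG channel (1000/well), endogenous PDE4; membrane potential dye, compounds up to 22.9 uM final. Fluorescence Ex 535/Em 590; RO 20-1724 (100 uM final) as reference.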

[6] = Confirmation and Secondary Assay for Modulators of Hemoglobin Beta Chain Splicing at IVS2 654 locus (AID 910);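 further: HeLa cells stably carrying EGFP split by mutant beta-globin IVS2-654 intron; % of control where 0% means no effect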
Summary of the method: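 HeLa cells stably expressing EGFP interrupted by β-globin IVS2-654 intron, seeded overnight in Opti-MEM/2% FCS, then treated 2 days at 37 °C. Restored splicing read as total peak GFP intensity per well by laser scanning cytometry (488 nm excitation, 500–520 nm emission); 500 nM antisense PNA as control.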

[7] = Confirmation and Secondary Assay for Modulators of Hemoglobin Beta Chain Splicing at IVS2 705 locus (AID 930);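 further: HeLa cells stably expressing the EGFP-705 splicing reporter; GFP fluorescence per well restored by corrected splicing of the IVS2-705 intron in EGFP; % of control where 0% means no effect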
Summary of the method: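 HeLa EGFP-705 reporter; 500 cells/well, o/n 37C 5% CO2; cpd 2 d; 488 ex/500-520 em laser scan; total peak GFP intensity/well. Ref: 500 nM […] antisense PNA.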

[8] = qHTS Assay for Lipid Storage Modulators (AID 1519; calls by dose curve); conditions: Drosophila S3 cells, BODIPY lipid droplet/cell ratio, laser cytometry, cells loaded with oleic acid; for activity change, negative = inhibition: at 57.5 µM (top of the series)
Summary of the method: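 Cells seeded at 5,000 per well were treated with compounds over a concentration series and loaded with oleic acid (400 uM, as added). Lipid droplet fluorescence (488 nm excitation, 500-530 nm channel) was read by laser-scanning cytometry and normalized to 20 uM Triacsin C.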

[9] = molecular target: Calcium and integrin-binding protein 1 (Homo sapiens) (UniProt Q99828); test: Primary qHTS for Identification of Calcium Integrin Binding Protein 1 (CIB1) Competitor (AID 1508620);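 further: GST tagged CIB1 binding a fluorescein labelled alphaIIb integrin peptide tracer; top concentration of the series differs between compounds; on the % scale 0 is the no-effect control and ±100 the full control effect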
Chain of Calcium and integrin-binding protein 1 (Homo sapiens) (Q99828 whole entry, looked up): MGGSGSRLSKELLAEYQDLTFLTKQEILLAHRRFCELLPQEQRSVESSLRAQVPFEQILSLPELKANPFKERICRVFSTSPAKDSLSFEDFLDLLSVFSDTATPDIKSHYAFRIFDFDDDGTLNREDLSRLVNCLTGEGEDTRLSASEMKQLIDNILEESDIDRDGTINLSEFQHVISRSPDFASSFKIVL
Summary of the method: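 Fluorescence polarization competition: GST-tagged CIB1 (1 uM final) preincubated with compound 15 min at room temperature, then FITC-labelled alphaIIb peptide (100 nM final) added. After 15 min at room temperature, polarization read at Ex 480/Em 540.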

[10] = Primary qHTS for small molecule stabilizers of the endoplasmic reticulum resident proteome: Secreted ER Calcium Modulated Protein (SERCaMP) assay (AID 1508630); further: on the % scale 0 is the no-effect control and ±100 the full control effect
Summary of the method: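 The SH-SY5Y reporter protocol was run at 3 concentrations up to 38.3 uM (primary) or 11 concentrations (follow-up): 16 h compound, 100 nM thapsigargin for 4 h, then extracellular luciferase luminescence.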

[11] = molecular target: Cytochrome P450 1A2 (Homo sapiens) (UniProt P05177); test: p450-cyp1a2 (AID 410; calls by dose curve; further: potency means the concentration at half of the fitted maximal effect)
Summary of the method: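 O-Demethylation of luciferin 6' methyl ether by human CYP1A2 is monitored as luciferase luminescence. Substrate sits at Km (100uM); enzyme is 20nM. Values are scaled to 57 uM furafylline as maximal inhibition.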

[12] = Stat Signaling Pathway (AID 446; active means well fitted curve in either direction with a large enough effect, not every such curve was filed as active;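 further: ME-180 cervical cancer cells given 40 pM IL-6 alongside compound; SIE-controlled beta-lactamase reporter measured as 460/530 nm FRET emission ratio; on the % scale 0 is the no-effect control and ±100 the full control effect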); conditions: ME-180 SIE beta-lactamase reporter, IL-6 stimulated, 5 h; at 7.69 µM (top of the series) unless noted
Summary of the method: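 Normalization used AC90 stimulation (300 pM IL-6) and AC90 inhibition (125 nM pan-JAK inhibitor at 40 pM IL-6). The underlying signal is SIE-driven beta-lactamase in ME-180 cells after 5 h IL-6 exposure with compound.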

[13] = molecular target: Cytochrome P450 3A4 (Homo sapiens) (UniProt P08684); test: qHTS Assay for Inhibitors and Substrates of Cytochrome P450 3A4 (AID 884); further: potency means the concentration at half of the fitted maximal effect; nearly all actives have a fitted effect of over 50% in size
Chain of Cytochrome P450 3A4 (Homo sapiens) (P08684 whole entry, looked up): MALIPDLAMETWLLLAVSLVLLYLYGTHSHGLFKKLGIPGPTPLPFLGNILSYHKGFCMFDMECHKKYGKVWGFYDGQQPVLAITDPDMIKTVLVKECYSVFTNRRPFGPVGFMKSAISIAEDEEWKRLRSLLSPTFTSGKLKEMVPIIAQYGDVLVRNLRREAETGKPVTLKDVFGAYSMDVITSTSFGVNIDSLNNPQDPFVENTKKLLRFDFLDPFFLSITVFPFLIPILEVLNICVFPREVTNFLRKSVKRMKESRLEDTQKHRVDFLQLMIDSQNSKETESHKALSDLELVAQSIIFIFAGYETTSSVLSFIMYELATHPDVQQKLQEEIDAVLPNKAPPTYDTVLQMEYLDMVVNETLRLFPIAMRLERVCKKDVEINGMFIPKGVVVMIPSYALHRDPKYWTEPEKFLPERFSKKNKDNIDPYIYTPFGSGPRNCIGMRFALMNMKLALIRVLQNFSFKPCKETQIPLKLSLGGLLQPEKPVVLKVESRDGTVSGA
Summary of the method: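 Luminescent readout of luciferin produced by CYP3A4 (20 nM) dealkylation of Luciferin-PPXE, 25 uM (its KM). NADPH-driven reaction ran 60 min at RT after 10 min compound preincubation; data scaled to 57 uM ketoconazole as 100% inhibition.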

[14] = molecular target: Cytochrome P450 3A4 (Homo sapiens) (UniProt P08684); test: qHTS Assay for Activators of Cytochrome P450 3A4 (AID 885); further: nearly all actives have a fitted effect of over 65% in size
Summary of the method: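 Human CYP3A4 dealkylates Luciferin-PPXE to luciferin, which luciferase detection converts to light. Substrate was at its KM (25uM), buffer 200mM KPO4, reaction 60 min at RT.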

[15] = molecular target: Cytochrome P450 2D6 (Homo sapiens) (UniProt P10635); test: qHTS Assay for Inhibitors and Substrates of Cytochrome P450 2D6 (AID 891); further: potency means the concentration at half of the fitted maximal effect; nearly all actives have a fitted effect of over 60% in size
Summary of the method: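 Luminescent read-out of luciferin formed by 5 nM human CYP2D6 demethylating 30 uM Luciferin-ME EGE (Km level) over 60 min at room temperature after NADPH regeneration addition. Data normalized to full inhibition by 1.43 uM quinidine.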

[16] = molecular target: Cytochrome P450 2C19 (Homo sapiens) (UniProt P33261); test: qHTS Assay for Inhibitors and Substrates of Cytochrome P450 2C19 (AID 899); further: potency means the concentration at half of the fitted maximal effect; nearly all actives have a fitted effect of over 60% in size
Summary of the method: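 Signal comes from luciferase acting on luciferin released by CYP2C19-mediated hydroxylation of Luciferin-H EGE, 10uM (KM). Assay mix: 5nM enzyme, 50mM KPO4; 60 min at 37C with NADPH regeneration. Data normalized against 57uM ketoconazole.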

[17] = molecular target: Ubiquitin carboxyl-terminal hydrolase 1 (Homo sapiens) (UniProt O94782); test: Inhibitors of USP1/UAF1: Pilot qHTS (AID 504865);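 further: rhodamine fluorescence freed from ubiquitin-rhodamine substrate followed over time; top concentration of the series differs between compounds; on the % scale 0 is the no-effect control and ±100 the full control effect; nearly all actives have a fitted effect of over 35% in size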
Chain of Ubiquitin carboxyl-terminal hydrolase 1 (Homo sapiens) (O94782 whole entry, looked up): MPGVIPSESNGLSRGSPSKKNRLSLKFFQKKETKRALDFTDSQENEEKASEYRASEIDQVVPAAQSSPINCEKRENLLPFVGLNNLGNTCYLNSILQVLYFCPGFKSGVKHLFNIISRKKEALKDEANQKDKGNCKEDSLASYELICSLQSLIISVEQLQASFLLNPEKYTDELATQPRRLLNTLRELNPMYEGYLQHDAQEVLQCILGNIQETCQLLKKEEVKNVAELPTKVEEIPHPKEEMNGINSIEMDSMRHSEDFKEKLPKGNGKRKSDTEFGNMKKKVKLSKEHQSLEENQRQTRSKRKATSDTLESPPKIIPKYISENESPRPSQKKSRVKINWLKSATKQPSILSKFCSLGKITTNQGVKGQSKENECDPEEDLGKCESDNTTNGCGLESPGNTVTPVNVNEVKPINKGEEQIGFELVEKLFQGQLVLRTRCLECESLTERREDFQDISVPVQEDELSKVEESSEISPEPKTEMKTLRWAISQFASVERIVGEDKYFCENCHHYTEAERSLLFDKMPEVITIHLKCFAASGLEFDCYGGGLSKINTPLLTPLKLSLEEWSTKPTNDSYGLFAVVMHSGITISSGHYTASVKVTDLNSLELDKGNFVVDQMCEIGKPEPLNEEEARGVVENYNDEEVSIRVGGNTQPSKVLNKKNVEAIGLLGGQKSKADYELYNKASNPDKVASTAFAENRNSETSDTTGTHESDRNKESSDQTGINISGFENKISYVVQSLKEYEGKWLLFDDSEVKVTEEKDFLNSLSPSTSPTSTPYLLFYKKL
Summary of the method: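 1nM USP1/UAF1 + cpd, 15 min RT; start w/ Ub-Rho 150nM final; kinetic FL 480/540 nm, 6 reads q60 s. Buffer 50mM HEPES pH 7.8, 0.5mM EDTA, 1mM TCEP, 0.01% Tween-20, 0.1 mg/ml BSA.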

[18] = molecular target: N-terminal Xaa-Pro-Lys N-methyltransferase 1 (Homo sapiens) (UniProt Q9BV86); test: Confirmatory qHTS for Inhibitors of N-terminal methyltransferase 1 (NTMT1): MTaseGlo Assay (AID 1645874);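 further: luminescence from SAH made as NTMT1 methylates SPKRIA peptide using SAM; 0% = DMSO control and -100% = no-enzyme control; nearly all actives have a fitted effect of over 65% in size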
Summary of the method: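 Inhibition was derived from luminescence after SAH-to-ATP conversion, scaled between no-enzyme and DMSO wells, then fitted by 4-parameter Hill. Conditions: 125 nM NTMT1, 100 uM SAM, 1 uM SPKRIA, 30 min RT.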

[19] = AP1 Signaling Pathway (AID 357; active means well fitted curve in either direction with a large enough effect, not every such curve was filed as active); conditions: ME-180 (cervical carcinoma) AP-1-bla reporter, EGF-induced, beta-lactamase ratio, 5 h; at 7.69 µM (top of the series) unless noted
Summary of the method: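 Read-out was the 460nm/530nm emission ratio (excitation 405nm) after CCF4 loading for 2.5 hours at room temperature. Cells carried an AP-1-driven beta-lactamase reporter, were stimulated with EC50 EGF plus compound for 5 hours, and AC50 values came from titrations.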

[20] = NFAT Signaling Pathway (AID 444; active means well fitted curve in either direction with a large enough effect, not every such curve was filed as active); conditions: Jurkat NFAT-bla M1, carbachol, beta-lactamase ratio, 5 h; at 7.69 µM (top of the series) unless noted
Summary of the method: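 Jurkat cells with NFAT-driven β-lactamase reporter and co-expressed M1 receptor, stimulated with carbachol (final 1 uM, ~EC50), compound titration, 5 h at 37 °C. CCF4 loaded 1 h at RT; 460/530 nm ratio gave %activity and AC50.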

[21] = molecular target: Dual specificity protein kinase CLK4 (Homo sapiens) (UniProt Q9HAZ1); test: qHTS Assay for Inhibitors of CDC-like Kinase 4 (Kinase-Glo Assay) (AID 1770); further: potency means the concentration at half of the fitted maximal effect; nearly all actives have a fitted effect of over 65% in size
Chain of Dual specificity protein kinase CLK4 (Homo sapiens) (Q9HAZ1 whole entry, looked up): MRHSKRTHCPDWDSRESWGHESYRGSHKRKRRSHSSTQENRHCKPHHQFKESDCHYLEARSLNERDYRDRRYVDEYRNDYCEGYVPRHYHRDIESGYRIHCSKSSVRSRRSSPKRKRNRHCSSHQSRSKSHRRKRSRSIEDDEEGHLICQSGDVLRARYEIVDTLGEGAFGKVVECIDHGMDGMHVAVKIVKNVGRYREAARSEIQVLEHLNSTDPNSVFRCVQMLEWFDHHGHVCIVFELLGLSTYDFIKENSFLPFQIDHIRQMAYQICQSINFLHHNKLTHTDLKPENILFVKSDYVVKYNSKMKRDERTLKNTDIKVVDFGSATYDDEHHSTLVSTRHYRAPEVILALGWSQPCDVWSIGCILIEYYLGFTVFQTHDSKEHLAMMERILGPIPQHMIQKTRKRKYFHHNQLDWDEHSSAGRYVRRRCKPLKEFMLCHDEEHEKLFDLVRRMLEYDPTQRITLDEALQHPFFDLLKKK
Summary of the method: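 Readout: Kinase-Glo luminescence from ATP left after a 4.5 h room-temperature reaction of 25 nM Clk4 with 100 uM RS peptide and 1 uM ATP (final). Buffer: 25 mM Tris pH 7.5, 10 mM MgCl2.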

[22] = molecular target: Dual specificity protein kinase CLK4 (Homo sapiens) (UniProt Q9HAZ1); test: qHTS Assay for Inhibitors of CDC-like Kinase 4 (ADP-Glo Assay) (AID 1771); further: potency means the concentration at half of the fitted maximal effect; nearly all actives have a fitted effect of over 70% in size
Summary of the method: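 Compounds are pin-transferred onto substrate mix (100 uM RS peptide, 1 uM ATP), then 25 nM Clk4 is added. After 1 hr at room temperature, ADP-Glo reagent runs 45 min, detection reagent 30 min, then luminescence is read.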

[23] = molecular target: Dual specificity protein kinase CLK4 (Homo sapiens) (UniProt Q9HAZ1); test: qHTS Assay for Inhibitors of CDC-like Kinase 4 (ADP-FP Assay) (AID 1795); further: potency means the concentration at half of the fitted maximal effect; nearly all actives have a fitted effect of over 60% in size
Summary of the method: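 FP readout: Orange Transcreener ADP2 tracer (4 nM) plus ADP antibody, read after 30 min at room temperature. Kinase step: 6.25 nM Clk4, 100 uM RS peptide, 1 uM ATP, pH 7.5, 1 h.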

[24] = molecular target: Rap guanine nucleotide exchange factor 3 (Homo sapiens) (UniProt O95398); test: Confirmatory qHTS for antagonist of cAMP-regulated guanine nucleotide exchange factor 3 (EPAC1) (AID 1645880);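 further: plate controls were DMSO only for no effect and full effect of the ATA control for full effect; nearly all actives have a fitted effect of over 55% in size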
Chain of Rap guanine nucleotide exchange factor 3 (Homo sapiens) (O95398 whole entry, looked up): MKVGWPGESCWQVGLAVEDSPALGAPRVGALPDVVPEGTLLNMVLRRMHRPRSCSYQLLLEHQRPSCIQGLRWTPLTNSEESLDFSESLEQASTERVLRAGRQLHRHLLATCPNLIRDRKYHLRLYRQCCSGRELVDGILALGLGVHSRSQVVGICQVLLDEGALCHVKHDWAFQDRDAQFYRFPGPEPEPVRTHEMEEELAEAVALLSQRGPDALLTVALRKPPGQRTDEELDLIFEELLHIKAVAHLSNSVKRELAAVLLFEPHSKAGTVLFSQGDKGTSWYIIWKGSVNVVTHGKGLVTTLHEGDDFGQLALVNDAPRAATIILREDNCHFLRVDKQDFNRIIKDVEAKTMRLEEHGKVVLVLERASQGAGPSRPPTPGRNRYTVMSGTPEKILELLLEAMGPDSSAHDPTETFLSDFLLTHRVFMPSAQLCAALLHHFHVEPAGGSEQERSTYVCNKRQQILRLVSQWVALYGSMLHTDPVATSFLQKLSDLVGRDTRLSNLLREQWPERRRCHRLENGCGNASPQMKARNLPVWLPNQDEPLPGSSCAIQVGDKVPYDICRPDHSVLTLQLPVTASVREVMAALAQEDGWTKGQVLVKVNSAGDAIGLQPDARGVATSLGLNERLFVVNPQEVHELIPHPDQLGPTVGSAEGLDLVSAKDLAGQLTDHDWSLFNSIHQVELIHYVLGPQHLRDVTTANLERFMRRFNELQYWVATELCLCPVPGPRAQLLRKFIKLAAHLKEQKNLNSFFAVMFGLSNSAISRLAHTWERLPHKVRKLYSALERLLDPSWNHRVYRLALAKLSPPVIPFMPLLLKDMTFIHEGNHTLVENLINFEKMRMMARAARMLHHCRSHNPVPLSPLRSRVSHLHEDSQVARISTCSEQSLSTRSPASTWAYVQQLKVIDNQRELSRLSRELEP
Summary of the method: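 Released BODIPY-GDP fluoresces less than Rap1-bound BODIPY-GDP; the signal is followed at 480/540 nm at 5-min intervals over 30 min, after 5 min at room temperature. Reactions contain 100 nM EPAC1, 250 nM RAP1B-BODIPY-GDP and 50 uM GDP; results are normalized to ATA and DMSO.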

[25] = molecular target: Rap guanine nucleotide exchange factor 3 (Homo sapiens) (UniProt O95398); test: Confirmatory qHTS for agonist of cAMP-regulated guanine nucleotide exchange factor 3 (EPAC1) (AID 1645881);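 further: EPAC1 catalysed release of BODIPY-GDP from Rap1B seen as fluorescence loss; 100% = effect of cAMP agonist control; nearly all actives have a fitted effect of over 75% in size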
[26] = molecular target: Rap guanine nucleotide exchange factor 4 (Homo sapiens) (UniProt Q8WZA2); test: Confirmatory qHTS for agonist of cAMP-regulated guanine nucleotide exchange factor 4 (EPAC2) (AID 1645884);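 further: nucleotide exchange releases bodipy-GDP from Rap1 and this lowers its fluorescence; on the % scale 0 is the no-effect control and ±100 the full control effect; nearly all actives have a fitted effect of over 65% in size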
[27] = molecular target: Rap guanine nucleotide exchange factor 4 (Homo sapiens) (UniProt Q8WZA2); test: Confirmatory qHTS for antagonist of cAMP-regulated guanine nucleotide exchange factor 4 (EPAC2) (AID 1645885); further: on the % scale 0 is the no-effect control and ±100 the full control effect; nearly all actives have a fitted effect of over 25% in size
[28] = molecular target: Rap guanine nucleotide exchange factor 3 (Homo sapiens) (UniProt O95398); test: Counterscreen qHTS for antagonist of cAMP-regulated guanine nucleotide exchange factor 3 (EPAC1) (AID 1645888); further: % of control where 0% means no effect
Summary of the method: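 Rap1B–BODIPY-GDP (250 nM) with 50 uM GDP; compounds pin-transferred to 9.74 nM–152 uM final (activator) or from 7.32 nM upwards (inhibitor). Fluorescence Ex/Em 480/540 nm read at 5 and 30 min, then after adding cAMP or buffer, at room temperature.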

[29] = measured here: cell count channel max response
[30] = measured here: lipid channel max response

In the case of `c1cncc(CNc2ncnc3ccc(-c4cccnc4)cc23)c1`, the Potency [1] is reported as > 11.4 µM (inactive), the Potency [2] is reported as > 46 µM (inactive) and the Potency [3] is reported as > 46 µM (inactive). For the same compound, the outcome [4] was “inactive”, the Potency [5] was “inactive” and the outcome [6] was “inactive”. The outcome [7] was “inactive”, the activity change, negative = inhibition [8] was 7.28% (inactive) and the max response [8, 29] was -9.9%. For the same compound, the max response [8, 30] was -4.35%, the Potency [9] was “inactive” and the Potency [10] was “inactive”.
For `CN(Cc1ccco1)c1ncnc2ccc(-c3cccnc3)cc12`, the Potency [1] was > 11.4 µM (inactive), the Potency [11] was 0.316 µM (active) and the activity, negative = inhibition [12] was -12.5% (inactive). For the same compound, the Potency [2] was > 46 µM (inactive), the Potency [3] was > 46 µM (inactive) and the outcome [4] was “inactive”. For the same compound, the Potency [13] was 3.98 µM (active), the Potency [14] was “inactive” and the Potency [15] was 2 µM (active). For the same compound, the Potency [16] was 7.94 µM (active), the outcome [6] was “inactive” and the outcome [7] was “inactive”. For the same compound, the activity change, negative = inhibition [8] was 2.3% (inactive), the max response [8, 29] was -8.64% and the max response [8, 30] was -5.56%. The Potency [17] was “inactive”, the Potency [9] was “inactive” and the Potency [10] was “inactive”.
With `O=S(=O)(Nc1ccc(O)c2ncccc12)c1ccccc1F` the Potency [9] was “inactive” and the Potency [18] was “inactive”.
For `Oc1ccc(COc2cccc3ccccc23)c2cccnc12`, the Potency [9] was “inactive”.
With `COc1cccc(-c2ccc3ncnc(N(C)Cc4ccco4)c3c2)c1` the Potency [1] was > 11.4 µM (inactive), the activity change, negative = inhibition [19] was -18.7% (inactive) and the Potency [11] was 1.26 µM (active). For the same compound, the activity change, negative = inhibition [20] was -8.47% (inactive), the activity, negative = inhibition [12] was -14.9% (inactive) and the Potency [2] was > 46 µM (inactive). The Potency [3] was > 46 µM (inactive), the outcome [4] was “inactive” and the Potency [5] was “inactive”. For the same compound, the Potency [14] was “inactive”, the Potency [16] was 2 µM (active) and the activity change, negative = inhibition [8] was 1.9% (inactive). For the same compound, the max response [8, 29] was 8.44%, the max response [8, 30] was 7.63% and the Potency [21] was 2 µM (active). For the same compound, the Potency [22] was 1.78 µM (active), the Potency [23] was 0.562 µM (active) and the Potency [17] was “inactive”. The Potency [9] was “inactive”, the Potency [10] was “inactive” and the Potency [24] was “inactive”. The outcome [25] was “inactive”, the activation [26] was 8.39% [at 17.1 µM] (inactive) and the activity change, negative = inhibition [27] was -12.8% [at 12.7 µM] (inactive). The outcome [28] was “inactive”.
